# An excerpt weighted towards active compounds, which were near 4.5% of everything screened.
# tim10-1 inh: growth inhibitors of tim10-1 mutant yeast, primary screen, luminescence, uHTS. 330,000 compounds, 2.2% hits. AID 463190, 2010. S. cerevisiae tim10-1 ts strain growth, BacTiter-Glo, 24 h. inhibition, % at 20 µM;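 active = inhibition of at least 40%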;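 also: mutant grown at 25 °C; 0% = DMSO wells with yeast and 100% = wells holding no yeast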
# PfHsp90 yeast 2: growth inhibition of PfHsp90-expressing yeast, primary screen, antimalarial PfHsp90 inhibitor project, S. cerevisiae, BacTiter-Glo luminescence, single point, set 2; BacTiter-Glo ATP, 48 h; yeast lacking PDR1 and PDR3 efflux regulators; 310,000 compounds, 0.32% hits; inhibition, % at 9.4 µM; AID 504621, 2011;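 active = every replicate shows inhibition above about 80%, whatever the replicate mean, limit read from the data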;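 also: 0% = DMSO neutral controls and 100% = 20 µM radicicol positive controls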
# tim23-1 inh: growth inhibitors of tim23-1 mutant yeast, primary screen, luminescence, uHTS; S. cerevisiae tim23-1 growth, BacTiter-Glo luminescence, 24 h; inhibition, % at 20 µM; 330,000 compounds, 1.3% hits;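 active = growth inhibition of the mutant yeast at or above 50%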;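 also: temperature-sensitive mutant grown at 25 °C; plate controls were DMSO-treated mutant yeast for no effect and medium wells lacking yeast for full effect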
# SKKanGAS inh: S. pyogenes SKKanGAS growth inhibitors in kanamycin, primary screen, streptokinase expression inhibitor project, SKKanGAS strain, BacTiter-Glo luminescence; inhibition, % at 7.5 µM; 6 h; 300,000 compounds, 1.3% hits;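 active = mean replicate score, as percent of positive control median, at least 50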;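 also: strain carries kanamycin resistance gene driven by streptokinase promoter and grows in 40 µg/ml kanamycin; loss of luminescence reflects streptokinase promoter inhibition or plain growth inhibition; 0% = median of DMSO wells and 100% = positive control at its reference dose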
# TIM10 inh: growth inhibitors of isogenic TIM10 control yeast, primary screen, counter-screen for tim10-1 yeast inhibitor project, luminescence, uHTS | S. cerevisiae TIM10 strain growth, BacTiter-Glo luminescence, 24 h | 330,000 compounds, 1.4% hits | inhibition, % at 10 µM;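 active = inhibition of 40% or more at the single tested concentration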;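 also: wild-type TIM10 isogenic control strain grown at permissive 25 °C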
# NLRP3 yeast inh: NALP3 inflammasome inhibitors in reconstituted yeast, primary screen, luminescence, uHTS; Yeast reconstituted NLRP3/ASC/caspase-1, beta-gal luminescence, 24 h; inhibition, % at 10 µM; 330,000 compounds, 0.39% hits;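 active = inhibition of 50% or more; inactive = inhibition below 50%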;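 also: plate controls were induced DMSO wells for no effect and uninduced yeast grown without galactose for full effect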
# NALP3 confirm: NALP3 inhibitors retested in yeast, confirmation, luminescence, single concentration; AID 435006, 2010; inhibition, % at 10 µM; shares compounds with NLRP3 yeast inh; yeast expressing human NALP3; 1,300 compounds, 81% hits; in the data active = inhibition above about 48%
# Casp1-ASC yeast: CASP1-PYCARD signaling inhibition in yeast, confirmatory test, counterassay for NLRP3 inhibitor program, one-dose; yeast expressing Caspase-1-ASC, luminescence counter screen; shares compounds with NLRP3 yeast inh; inhibition, % at 10 µM; 1,000 compounds, 66% hits
# NALP3 retest: NALP3 inhibitors in yeast, repeat test, confirmation, luminescence, single concentration, retest. shares compounds with NLRP3 yeast inh. yeast expressing human NALP3, luminescence read-out. inhibition, % at 10 µM. 1,000 compounds, 53% hits. AID 488794, 2010
# * hit, by the source's call; · = no result given. Rule as the data show it, unless noted: active = inhibition above about 50%; inactive = the rest.
SMILES,tim10-1 inh,PfHsp90 yeast 2,tim23-1 inh,SKKanGAS inh,TIM10 inh,NLRP3 yeast inh,NALP3 confirm,Casp1-ASC yeast,NALP3 retest
CCOC(=O)CCSc1nc2c(c(C(F)(F)F)c1C#N)CCC2,6,-15,10,-7,-16,60*,47*,64*,59*
COCCNc1nnc(SCC(=O)NC(=O)c2ccccc2)s1,4,-12,4,29,-2,-4,·,·,·
CC(=O)NC(CC(=O)Nc1cc(Cl)ccc1-n1cncn1)c1ccccc1 (stereo not given),-6,·,4,-7,3,12,·,·,·
CCCCOc1ccc(C(=O)NNC(=S)NC(=O)CC)cc1,·,106*,·,97*,·,·,·,·,·
CCCCc1c(C)c(C#N)c2[nH]c3ccccc3n2c1=O,19,4,15,9,10,58*,78*,-1,20
CCCCCC(=O)N1CCN(CCN=CC2=C(O)CC(c3cccs3)CC2=O)CC1 (stereo not given),12,-22,8,2,16,51*,65*,55*,44
O=C(NNC(=S)NC(=O)c1cccc([N+](=O)[O-])c1)c1ccc(O)cc1,11,-2,9,0,4,-7,·,·,·
O=C(NNC(=S)NCc1ccccc1)c1ccc(Br)o1,4,-17,13,-1,7,17,·,·,·
COc1ccc(C(=O)/C=C2/Sc3cc4c(cc3N2C)OCO4)cc1,9,4,13,-4,0,15,·,·,·
O=S(=O)(c1ccc(Cl)cc1Cl)n1ccc2cccnc21,-14,10,27,21,-21,73*,67*,65*,43
CCC(=O)Nc1ccc(NC(=S)NC(=O)/C=C/c2ccco2)cc1,7,-19,30,2,13,8,·,·,·
Cc1cc(Cl)c(S(=O)(=O)NC2CCCCC2)cc1OCC(=O)Nc1nncs1,-20,-25,4,5,-13,50*,50*,36,30
Cc1ccc(S(=O)(=O)N2CCCC2=O)c(C)c1N(C)S(C)(=O)=O,10,10,11,-6,1,7,·,·,·
COCCNC(=O)C(c1ccc(F)cc1)N(Cc1ccccc1)C(=O)CCC(=O)Nc1nccs1 (stereo not given),-8,-5,-1,0,4,3,·,·,·
CCCCOc1ccc(CSCCN)cc1Cl,-3,-14,13,6,5,67*,76*,·,·
CS(=O)c1ccccc1-c1nc(-c2ccc([N+](=O)[O-])cc2)no1 (stereo not given),·,-7,·,·,·,·,·,·,·
CC(C)CCNC(=O)c1ccc(-c2ccccc2)cc1,15,·,22,-6,13,52*,61*,47,36
COC(=O)c1ccccc1Oc1ccc(NC(=O)c2ccco2)cc1,16,10,20,-4,17,51*,68*,49,35
COc1ccccc1-c1oc2ccccc2c1C#CC(C)(C)O,-19,21,39,·,0,72*,59*,71*,60*
CN(CC(=O)Nc1ccccc1Cl)C(=O)c1ccccc1Sc1ccccc1C#N,23,·,22,-3,-6,6,·,·,·
Cc1ccc(C(=O)N2CCc3ccccc32)o1,-5,-23,7,3,5,41,·,·,·
COc1ccccc1NC(=O)Nc1ncccc1C,-3,·,21,1,-3,60*,71*,·,·

# Screening data (PubChem BioAssay)
